# Screens as filed in PubChem.
# Most compounds without a hit are left out; they make up all but 6.2% or so of the library.
# Lassa entry inh: qHTS for Inhibitors of binding or entry into cells for Lassa Virus | Lassa virus pseudotype entry inhibition, cell reporter | Potency, µM (highest dose often 37.9 µM), inactives show at the top dose activity change, negative = inhibition, hits mostly inhibitors | 300,000 compounds, 1.2% hits; calls by dose curve; tested in HEK293 cells; note: potency is the fitted concentration of half-maximal effect; nearly all actives have a fitted effect of over 50% in size
# MARV entry inh: qHTS for inhibitors of binding or entry into cells for Marburg Virus | Marburg virus pseudotyped entry inhibition, cell reporter | Potency, µM (top dose mostly 37.8 µM), inactives show at the top dose activity change, negative = inhibition, actives largely listed as inhibitors | 300,000 compounds, 1.8% hits | AID 540276, 2011; calls by dose curve; tested in HEK293 cells; note: potency is the fitted concentration of half-maximal effect
# FMDV inh: High Throughput Screening for Foot and Mouth Disease Virus Antivirals; FMDV antiviral cell-based qHTS; Potency, µM (doses to about 57.9 µM), for the others: at the top dose activity change, negative = inhibition, hits mostly inhibitors; 410,000 compounds, 1.2% hits; AID 1159524, 2015; calls by dose curve; tested in HEK293T cells; note: read-out not given here; potency is the fitted concentration of half-maximal effect; nearly all actives have a fitted effect of over 45% in size
# HCMV antiviral: qHTS Assay for inhibitors of the human cytomegalovirus (HCMV) | activity change, negative = inhibition, % at 57.5 µM | HFF cells, HCMV-luciferase reporter, 72 h; stronger effect = lower value | 410,000 compounds, 4.5% hits; in the data active = activity change below about -60%; inconclusive = no clear call, values can overlap the other calls; inactive = above about -39%
#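 Inhibition of viral replication was scored as loss of reporter luminescence in HFFs infected with HCMV-luciferase (MOI 1 PFU/cell) for 72 h; compounds tested at 2 doses, normalized to buffer and Salinomycin controls.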
# The depositor's hits bear a star; ? = inconclusive; nt = not tested or not shown; [ ] = dose if it differs, or a comment. % is set by controls: 0 for no effect and ±100 for the full control effect.
SMILES,Lassa entry inh,MARV entry inh,FMDV inh,HCMV antiviral
O=C1CCC[C@H]2[C@@H](Cc3ccccc3)[C@H](NCC3CCCCC3)CC[C@]23CCCN13,nt,nt,nt,9
Cc1csc(NC(=O)c2ccccc2O)n1,-8%,?,30%,59
Nc1c(Cl)ncnc1N/N=C/c1ccc2ccccc2n1,?,16µM*,-13%,-98*
Cc1onc(-c2c(F)cccc2Cl)c1C(=O)OCC(=O)Nc1cccc(S(=O)(=O)N(C)C)c1,?,16µM*,?,-70*
CCC[C@@H]1Cc2c(sc3nc(SC)nc(N)c23)CO1,nt,0%[46.1 µM],nt,nt
COc1ccc(C(CNC(=O)Cc2ccc(-c3ccccc3)cc2)N(C)C)cc1 (stereo unspecified),13%,11µM*,-20%,7
COc1ccc(OC)c(NC(=O)c2nc(SCc3ccccc3F)ncc2Cl)c1,13%[46.1 µM],14%[46.1 µM],-17%,-35
COc1ccc(CCNC(=S)Nc2cc(C)ccc2C)cc1,4%,-24%,-25%,?
CCOC(=O)C1=NNC(C(=O)c2ccccc2)C1c1ccc(Cl)cc1 (stereo unspecified),-38%[46.1 µM],?,-14%,-19
O=C(CCl)N(CCc1ccccc1)CCc1ccccc1,?,?,28µM*,-100*
COc1ccc(-c2cc(NC=O)c3ncc(-c4cccc(C(=O)NCCN(C)C)c4)n3c2)cn1,nt,nt,0%,-63*
CCN1C(=O)S/C(=C/c2ccc(Oc3ccc([N+](=O)[O-])cn3)c(OC)c2)C1=O,nt,nt,-17%,?
O=C(/C=C/c1ccc(O)c([N+](=O)[O-])c1)c1ccc2ccccc2c1,15%[46.1 µM],-1%[46.1 µM],2%,?
C/C(=N\Nc1nc(C)cc(-c2ccccc2)n1)c1ccc(C)o1,?,-17%[46.1 µM],?,-63*
Cc1ccc2c(c1)[C@@H]1CN(C)CC[C@@H]1N2S(=O)(=O)c1ccc([N+](=O)[O-])cc1,-25%,?,-13%,-10
O=C(C1CCN(Cc2cccs2)CC1)N1CCN(Cc2ccc3c(c2)OCO3)CC1,0%,?,-21%,-104*
COc1cccc(OCc2cc(C(=O)NCc3ccccn3)no2)c1,-4%[46.1 µM],?,44%,39
O=C(c1ccccc1)N1CCN(c2ncnc3sc4c(c23)CCC4)CC1,-18%,?,22µM*,?
CC1(C)CN2C(c3ccc(Cl)cc3)N2C1 (stereo unspecified),-1%,12%,17%,-75*
O=[N+]([O-])c1ccc(C[n+]2c(-c3ccccc3)cc(-c3ccccc3)cc2-c2ccccc2)cc1,nt,nt,-23%,-63*
O=C(Nc1cccc2c1CCCC2)N1CCOc2ccc(Cl)cc21,10%[46.1 µM],nt,-16%,18
Cc1ccc(C(=O)c2ccccc2C(=O)OCC(=O)Nc2cccc([N+](=O)[O-])c2)cc1,-25%,?,-5%,-35
Oc1ccc(Nc2nc(-c3ccc(Cl)cc3)cs2)cc1,nt,nt,27%,nt
NCCCCCCNS(=O)(=O)c1cccc2ccccc12,nt,nt,40%,nt
COc1ccc(N2Cc3cccc(C(=O)Nc4ccc(Cl)cc4)c3C2=O)cc1,14%[46.1 µM],-2%[46.1 µM],23%,-9
SMILES,Lassa entry inh,MARV entry inh,FMDV inh,HCMV antiviral
O=C1Nc2ccccc2/C1=C/c1nc2ccccc2c(=O)n1-c1ccc(O)cc1,?,?,2%,?
CCC1CCC2(CC1)NC(CO)(CO)CO2 (stereo unspecified),13%,-1%,nt,30
C=C(CCN1C=C(C(=O)OCC)C(c2ccccc2)NC1=O)c1ccccc1 (stereo unspecified),nt,10%[14.2 µM],nt,nt
CC1=CC(=O)c2c(O)cccc2C1=O,nt,nt,8.9µM*,nt
Cc1cccc(NC(=O)c2ccccc2O)c1C,11%,-16%,nt,-86*
CCOC(=O)N1CCc2c(sc(NC(=O)C3=COCCO3)c2C(N)=O)C1,-1%,4%,-5%,8
COc1ccc2[nH]c(C)c(CCNC(=S)Nc3cc(C)ccc3C)c2c1,4%,-6%,-3%,-61*
Cc1ccc(C(=O)c2ccccc2C(=O)OCC(=O)NCCc2ccc(Cl)cc2Cl)cc1,-11%,?,?,-25
Cc1ccc(C)c(N2CCN(CCCNC(=O)c3cnn(-c4ccc(F)cc4)c3C3CCN(C(=O)OC(C)(C)C)CC3)CC2)c1,7%[46.1 µM],nt,?,-4
COCCCNC(=O)C(=O)NCC(c1ccc2c(c1)OCO2)N1CCOCC1 (stereo unspecified),9%[46.1 µM],nt,0%,-113*
CCC(Sc1nc2ncccc2o1)C(=O)Nc1cccc(C)c1 (stereo unspecified),?,nt,-10%,8
N#Cc1c(NC(=O)CSc2ncc(-c3ccccc3)n2CC2CCCO2)sc2c1CCCC2 (stereo unspecified),7.3µM*,5.2µM*,0%,-62*
O=C([O-])c1cc(-c2ccccc2)cc(-c2ccccc2)[n+]1Cc1ccccc1,nt,nt,nt,-79*
Cc1ccc2oc(-c3cc(NC(=O)c4cccs4)cc(C)c3O)nc2c1,-5%[46.1 µM],12%[46.1 µM],4%,8
O=C1c2[nH]nc(-c3ccccc3O)c2C(c2ccc(F)cc2)N1Cc1ccco1 (stereo unspecified),8.2µM*,?,?,-35
O=c1c2ccccc2c(-c2ccc(O)cc2)nn1-c1cccc(C(F)(F)F)c1,?,?,40µM*,?
O=C(O)CSc1ncnc2sc3c(c12)CCC3,2%,17%,-9%,-14
Cc1ccc(Cl)c(NC(=O)COC(=O)c2ccccc2C(=O)c2ccc(Cl)c([N+](=O)[O-])c2)c1Cl,13µM*,4.6µM*,?,-102*
Cn1c(SCC(=O)Nc2ccccc2)nc2ccccc2c1=O,?,4µM*,-27%,?
CN(Cc1ccccc1)C(=O)c1[nH]cnc1C(=O)NCc1ccc(CNC(=O)OC(C)(C)C)cc1,nt,nt,?,-1
COc1ccc(OCCNC(=O)c2ccccc2OCC(=O)N2CCCCC2)cc1,0%,3%,-36%,7
CN1CCN(C(=O)C(=O)Nc2c3c(nn2-c2ccc(F)cc2)CSC3)CC1,5%[46.1 µM],nt,-17%,13
Nc1ccc(Cn2ccc3c4c(N)nc(N)nc4ccc32)cc1,?,?,?,-99*
CC(C)(C)c1ccc(C(=O)NCCC(=O)NCc2ccc(F)cc2)cc1,nt,nt,-24%,-82*
Cc1ccccc1Cn1nnc(-c2ccc(F)cc2)n1,?,10%[46.1 µM],18%,-75*
O=C(COC(=O)C1(c2ccccc2F)CCCC1)NCc1cccs1,?,?,-24%,-69*
COc1cc(OC)c(NC(=O)CSCc2nc(-c3ccc(OC)c(OC)c3)no2)cc1Cl,-7%[46.1 µM],nt,-13%,10
O=Nc1c(-c2c(O)[nH]c3cc(Br)ccc23)[nH]c2ccccc12,?,?,1%,-68*
